Among the test systems are HCT-15 colon; HT29 colon; SNB-75 CNS; SNB-19 CNS; U251 CNS; PC-3 prostate; SK-MEL-5 melanoma; UACC-62 melanoma; LOX IMVI melanoma; SK-MEL-28 melanoma.
Common to all, as to test: NCI-60 one-dose screen, 48 h (100 = growth as untreated, 0 = no growth, -100 = all killed)
Conditions in all cases: 10 µM unless noted

This is part of a sample that, as a whole, favours compounds with a hit. Of some 83,000 tested, about 20% had one in any assay.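 Cell lines were cultured in 96-well plates, exposed to a single compound concentration, and assessed for percent growth 48 hours later.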 A number with no mark means an inactive call. Active and inactive are the calls of the source. The calls were made as follows: active = growth percent below 10; inactive = the rest.

On to `CCCC[C@H](NC(=O)[C@H]1CCCCN1C)C(=O)N(C)[C@H](C[C@@H](OC(C)=O)c1nc(C(=O)N[C@@H](Cc2ccccc2)C[C@H](C)C(=O)OCC)cs1)C(C)C`, for which the growth with HCT-15 colon is 20.4%; in the assay with HT29 colon, -16.4% (active); in the assay with SNB-75 CNS it was 41.9%; in the assay on SNB-19 CNS, 37.5%; with U251 CNS it was 5.09% (active); in the assay on PC-3 prostate, 17.5%. Further, the growth in the assay with SK-MEL-5 melanoma is -26% (active); in the assay on UACC-62 melanoma it was 46.2%; with LOX IMVI melanoma, 17.9%; with SK-MEL-28 melanoma, 67.4%.

As for `CC(C)OC(=O)[C@H](C)NP(=O)(Oc1ccccc1)C1CCCN(O)C1=O` (stereo not given in full), the growth in the assay on HCT-15 colon was 93.1%; in the assay with HT29 colon, 91.7%; with SNB-75 CNS, 108%; with SNB-19 CNS, 98.8%; with U251 CNS it was 105%; with PC-3 prostate it was 94.5%. Also, the growth with SK-MEL-5 melanoma is 99.2%; with UACC-62 melanoma it was 71.8%; in the assay with LOX IMVI melanoma, 85.3%; in the assay with SK-MEL-28 melanoma, 52.2%.

Take `CCOC(=O)[C@@H](C)C[C@H](Cc1ccccc1)NC(=O)c1csc([C@@H](C[C@H](C(C)C)N(C)C(=O)[C@H](CC)NC(=O)[C@H]2CCCCN2C)OC(C)=O)n1`: the growth was 9.87% (active) in the assay on HCT-15 colon; 4.72% (active) in the assay with HT29 colon; 25.4% with SNB-75 CNS; 19.7% in the assay on SNB-19 CNS; 11.7% in the assay on U251 CNS; 23.8% with PC-3 prostate. For the same compound, the growth in the assay with SK-MEL-5 melanoma was -52.9% (active); in the assay with UACC-62 melanoma, 30.9%; with LOX IMVI melanoma, 9.39% (active); in the assay on SK-MEL-28 melanoma it was 61.8%.

For `CCCOC(=O)N[C@H]1CCc2c(Br)c(OC)c(OC)c(OC)c2-c2ccc(SC)c(=O)cc21`, the growth was 7.9% (active) in the assay with HCT-15 colon; 12.2% with HT29 colon; 19.6% in the assay with SNB-75 CNS; 23.1% in the assay on SNB-19 CNS; 17.6% in the assay with U251 CNS; 21.1% in the assay with PC-3 prostate. Besides, the growth in the assay on SK-MEL-5 melanoma was -29.9% (active); in the assay with UACC-62 melanoma it was 17.8%; with LOX IMVI melanoma it was 8.1% (active); with SK-MEL-28 melanoma it was 64.7%.

Consider `COC1CC2c3ccccc3C1C(C)=[N+]2C` (stereo not given), for which the growth with HCT-15 colon was 101%; in the assay on HT29 colon, 96.6%; in the assay on SNB-75 CNS, 71.7%; in the assay with SNB-19 CNS, 100%; in the assay on U251 CNS it was 99.1%; in the assay with PC-3 prostate, 84.8%. Also, the growth is 106% with SK-MEL-5 melanoma, 91.8% in the assay with UACC-62 melanoma, 94.7% in the assay on LOX IMVI melanoma and 145% in the assay on SK-MEL-28 melanoma.

`O=C1NC(=O)C(=Cc2ccc(OCCCCC3CCCCC3)c(Cl)c2)C(=O)N1`: the growth in the assay with HCT-15 colon was 98.5%; in the assay with HT29 colon, 92.3%; in the assay on SNB-75 CNS, 96.2%; with SNB-19 CNS it was 100%; in the assay on U251 CNS it was 81.7%; in the assay on PC-3 prostate, 88.4%. For the same compound, the growth is 98.3% in the assay with SK-MEL-5 melanoma, 98.3% in the assay on UACC-62 melanoma, 56.1% in the assay with LOX IMVI melanoma and 111% with SK-MEL-28 melanoma.

`O=C(CN1CCN(C(=O)c2ccco2)CC1)Nc1ccc(Cl)cc1C(=O)c1ccccc1Cl`: the growth in the assay with HCT-15 colon is 81.9%; with HT29 colon it was 89.4%; with SNB-75 CNS, 67.8%; in the assay on SNB-19 CNS, 99.2%; with U251 CNS, 91.3%; in the assay with PC-3 prostate, 73.9%. The growth in the assay with SK-MEL-5 melanoma was 51.1%; in the assay with UACC-62 melanoma it was 58.5%; with LOX IMVI melanoma it was 79.9%; with SK-MEL-28 melanoma, 110%.

Take `C[C@@]1(CCCCCCCCCc2ccc(O)cc2)C[C@]2(C)OC(=O)C[C@@H]2OO1`: the growth was 83.7% in the assay with HCT-15 colon; 102% in the assay on HT29 colon; 95% with SNB-75 CNS; 96.6% with SNB-19 CNS; 92.8% in the assay on U251 CNS; 61.7% in the assay on PC-3 prostate. Also, the growth in the assay with SK-MEL-5 melanoma was 105%; in the assay with UACC-62 melanoma it was 95.2%; with LOX IMVI melanoma, -81.2% (active); with SK-MEL-28 melanoma it was 99.5%.

Regarding `O=C(CCCCCNC1=CC(=O)c2ccccc2C1=O)NCCC[Te]c1ccccc1`, the growth with HCT-15 colon is -20.1% (active); with HT29 colon, -47.5% (active); in the assay with SNB-75 CNS, -26% (active); in the assay on SNB-19 CNS, 5.42% (active); in the assay on U251 CNS it was -8.56% (active); in the assay on PC-3 prostate it was -0.995% (active). In addition, the growth is -92.9% (active) in the assay with SK-MEL-5 melanoma, -27.7% (active) in the assay with UACC-62 melanoma, -22.1% (active) with LOX IMVI melanoma and -42% (active) in the assay on SK-MEL-28 melanoma.

For the compound `[Cl][Hg][c]1cc(Br)cc(Br)c1`, the growth is 38.2% with HCT-15 colon; 46.4% in the assay with HT29 colon; 21.6% in the assay with SNB-75 CNS; 17% in the assay on SNB-19 CNS; -55.9% (active) with U251 CNS; 50.3% in the assay on PC-3 prostate. For the same compound, the growth in the assay with SK-MEL-5 melanoma was 22.1%; with UACC-62 melanoma it was 47%; with LOX IMVI melanoma, 9.91% (active); in the assay with SK-MEL-28 melanoma, 59.5%.

Take `CN(CCCCN(C)CCOS(C)(=O)=O)CCOS(C)(=O)=O`: the growth in the assay with HCT-15 colon is 89.4%; with HT29 colon it was 86.9%; with SNB-75 CNS it was 88.5%; in the assay with SNB-19 CNS, 94.7%; in the assay on U251 CNS, 71.8%; with PC-3 prostate, 85.3%. Besides, the growth with SK-MEL-5 melanoma was 84.4%; in the assay on UACC-62 melanoma, 56.1%; in the assay with LOX IMVI melanoma, 58%; with SK-MEL-28 melanoma, 95.1%.

Take `CC[CH2][Sn]([Cl])([Cl])[CH2]CC`: the growth with HCT-15 colon was 83.1%; with HT29 colon, 103%; in the assay with SNB-75 CNS, 55.9%; with SNB-19 CNS, 88.9%; in the assay with U251 CNS, 39.2%; in the assay with PC-3 prostate it was 103%. Further, the growth was 86.4% in the assay with SK-MEL-5 melanoma, 60% in the assay with UACC-62 melanoma, 27.6% with LOX IMVI melanoma and 69.2% with SK-MEL-28 melanoma.

With `COc1ccc(S(=O)(=O)N(Cc2ccc3c(c2)C=CC(C)(C)O3)c2ccccc2)cc1OC`, the growth was 74.9% with HCT-15 colon; 72.9% in the assay with HT29 colon; 83.1% in the assay with SNB-75 CNS; 93.7% with SNB-19 CNS; 89.1% in the assay with U251 CNS; 73.7% in the assay on PC-3 prostate. Also, the growth in the assay on SK-MEL-5 melanoma was 3.42% (active); in the assay on UACC-62 melanoma, 79.1%; in the assay with LOX IMVI melanoma, 74.2%; in the assay with SK-MEL-28 melanoma, 67.9%.

The record behind these values is PubChem BioAssay (NCI).
